Screening results: PubChem BioAssay, National Center for Advancing Translational Sciences (NCATS)
In the library only some 0.85% were active in any assay of this set; here they are far more common.
BLM inh: blocks DNA unwinding by human BLM helicase; P54132; 0.2% of 350,000 active; Potency, µM (series often up to 56.1 µM), for the others: at the highest dose activity change, negative = inhibition, most hits filed as inhibitors; AID 2528; recombinant BLM DNA unwinding, fluorescence dequenching;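 further: plate controls were vehicle for no effect and no enzyme for full effect; nearly all actives have a fitted effect of over 35% in size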
RECQ1 helicase: inhibitors of human RECQ1 DNA helicase; P46063; 0.54% of 240,000 active; Potency, µM (top dose mostly 57.3 µM), inactives show at the top dose activity, negative = inhibition, hits mostly inhibitors; RECQ1 DNA unwinding, red fluorescence kinetic read;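 further: plate controls were vehicle for no effect and no enzyme for full effect; nearly all actives have a fitted effect of over 30% in size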
Target sequence (P46063 whole entry, looked up): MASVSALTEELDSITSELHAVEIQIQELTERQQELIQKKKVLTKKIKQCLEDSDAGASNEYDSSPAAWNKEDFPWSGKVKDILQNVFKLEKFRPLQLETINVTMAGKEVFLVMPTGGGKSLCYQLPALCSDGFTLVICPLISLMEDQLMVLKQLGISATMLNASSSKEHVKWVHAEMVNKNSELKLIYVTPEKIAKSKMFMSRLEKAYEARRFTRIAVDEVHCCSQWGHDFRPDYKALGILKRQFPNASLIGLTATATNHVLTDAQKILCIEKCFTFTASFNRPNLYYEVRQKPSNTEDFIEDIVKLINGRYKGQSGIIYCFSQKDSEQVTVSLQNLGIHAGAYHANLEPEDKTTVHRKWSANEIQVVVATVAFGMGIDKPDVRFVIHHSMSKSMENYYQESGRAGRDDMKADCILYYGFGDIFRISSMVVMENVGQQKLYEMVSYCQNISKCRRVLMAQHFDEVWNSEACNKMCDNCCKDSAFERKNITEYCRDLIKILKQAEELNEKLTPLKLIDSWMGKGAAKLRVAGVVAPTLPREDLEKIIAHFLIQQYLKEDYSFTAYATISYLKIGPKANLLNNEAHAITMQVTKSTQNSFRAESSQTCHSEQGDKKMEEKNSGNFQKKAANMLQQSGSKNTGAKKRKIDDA
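50 nM RECQ1T1 preincubated 15 min with compound in Tris pH 8.0 buffer with MgCl2, DTT, Tween-20 and 2.5 ug/ml poly(dI-dC); started with 200 nM TAMRA/BHQ-2 forked duplex and 2 mM ATP. Unwinding read as fluorescence (525/598 nm), two reads 2 h apart.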
GLS inh: inhibitors of human glutaminase (GLS); GLS enzymatic activity, qHTS titration; Potency, µM (titrated, usually from 45.5 µM), for the others: top-dose activity change, negative = inhibition, usual class: inhibitors; 0.21% of 410,000 active
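Assay buffer: 45 mM KH2PO4 pH 8.2, 0.02% Tween-20. hKGA acts on L-glutamine (1 mM solution added); product glutamate is reported by an oxidase/peroxidase Amplex Red coupling, with fluorescence taken at baseline and 30 min.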
TDP1 block: blocks human tyrosyl-DNA phosphodiesterase 1; Potency, µM (highest dose often 130 µM), for inactives: at the top dose activity change, negative = inhibition, actives largely listed as inhibitors; recombinant TDP1, AlphaScreen DNA substrate cleavage; AID 485290; Q9NUW8; 0.28% of 350,000 active; further: nearly all actives have a fitted effect of over 40% in size
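Here, a 5' biotin and 3' phosphotyrosine-FITC DNA oligonucleotide reports Tdp1 activity: intact substrate bridges AlphaScreen beads, while cleavage leaves a 3' phosphate and drops signal. All incubations at room temperature.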
APE1 inh-1: APE1 (human) endonuclease inhibition; recombinant APE1, TAMRA/BHQ-2 abasic DNA cleavage fluorescence; Potency, µM (series often up to 65.8 µM), for inactives: at the top dose activity change, negative = inhibition, usual class: inhibitors; 0.35% of 350,000 active;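 further: plate controls were vehicle for no effect and reference inhibitor for full effect; nearly all actives have a fitted effect of over 55% in size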
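Compound pre-exposure to 0.75 nM APE1, 15 min at ambient temperature. Reaction initiated with 50 nM TAMRA/BHQ-2 THF substrate, read immediately in kinetic mode, 525 nm excitation, 598 nm emission.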
PGK inhibitor: inhibitors of T. brucei phosphoglycerate kinase; P07378; PGK/GAPDH coupled, Kinase-Glo luminescence, 60 min; Potency, µM (highest dose often 57.5 µM), for the others: at the top dose activity change, negative = inhibition, most hits filed as inhibitors; 0.043% of 380,000 active; further: nearly all actives have a fitted effect of over 60% in size
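Luminescent ATP detection (Kinase-Glo Plus) follows a 60-minute room-temperature incubation, with wells lacking PGK as controls. Buffer: 100 mM TEA (pH 7.6), 5 mM MgCl2, 0.01% Tween-20. Coupling enzyme GAPDH (100 nM final) supplies unstable 1,3-BPG in-well.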
DNA dye displace: counter-screen for APE1 inhibitors: DNA dye displacement | shares compounds with APE1 inh-1 | DNA fluorescent dye displacement counterscreen, fluorescence | Potency, µM (top dose mostly 28.5 µM), inactives show at the highest dose activity change, negative = inhibition, actives largely listed as inhibitors | 7% of 480 active;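 further: loss of thiazole orange fluorescence as the dye is displaced from duplex DNA; 0% = ThO with dsDNA and no compound and -100% = ThO without dsDNA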
Endo IV inh: blocks E. coli endonuclease IV DNA cleavage; E. coli Endo IV, fluorogenic AP-site DNA cleavage; 4% of 560 active; AID 2565; Potency, µM (doses to about 27.1 µM), for inactives: top-dose activity change, negative = inhibition, most hits filed as inhibitors; shares compounds with APE1 inh-1;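 further: plate controls were uninhibited enzyme wells for no effect and no enzyme buffer wells for full effect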
APE1 inh-2: confirmation of inhibitors of human APE1 endonuclease; shares compounds with APE1 inh-1; 44% of 750 active; AID 2572; Potency, µM (highest dose often 57.1 µM), for inactives: top-dose activity change, negative = inhibition, hits mostly inhibitors; purified APE1, fluorogenic abasic-site DNA cleavage; further: nearly all actives have a fitted effect of over 30% in size
APE1 FP inh: APE1 (human) DNA binding inhibition, fluorescence polarization; Potency, µM (highest dose often 28.5 µM), for inactives: at the highest dose activity, negative = inhibition, usual class: inhibitors; shares compounds with APE1 inh-1; 7% of 480 active; APE1 binding to TAMRA-labelled double-stranded DNA, fluorescence polarization displacement
* = called active by the depositor; i = inactive; ? = inconclusive; . = no result given; [ ] = remark or other dose. The call rests on the fitted dose curve; in most records, active means well fitted curve in the direction sought with a large enough effect; inconclusive means small, poorly fitted or top-dose-only effect, or another doubt; inactive means no such curve, though single readings can be large; an effect the other way counts as inactive or inconclusive. Unless noted, on the % scale 0 is the no-effect control and ±100 the full control effect; potency means the concentration at half of the fitted maximal effect.

SMILES | BLM inh | RECQ1 helicase | GLS inh | TDP1 block | APE1 inh-1 | PGK inhibitor | DNA dye displace | Endo IV inh | APE1 inh-2 | APE1 FP inh
Cc1cc(C(=O)O)ccc1-c1ccc(/C=C2\NC(=O)N(Cc3ccc(F)cc3)C2=O)o1 | 5% | -28% | ? | 4µM* | 13µM* | ? | ? | 4% | 40µM* | -1%
O=C(Nc1ccc2nc(-c3ccco3)c(-c3ccco3)nc2c1)N1CCCCCC1 | 5.6µM* | 5.6µM* | ? | . | 3.5µM* | -19% | ? | ? | 4µM* | 13µM*
Cn1cc(C2=C(c3ccc(Cl)cc3Cl)C(=O)NC2=O)c2ccccc21 | -4% | ? | -4% | 1% | ? | 5% | . | -9%[57.1 µM] | 25µM* | .
Cc1cc(/C=C(/C#N)c2nc3ccccc3[nH]2)c(C)n1-c1cc(C(=O)O)cc(C(=O)O)c1 | -5% | 2% | 18µM* | . | ? | ? | 31% | 4% | ? | ?
CC(C)c1cccc(-c2ccc3c(c2)S(=O)(=O)c2cccc(C(=O)NCc4ccccc4Cl)c2C3=O)c1 | . | . | 9% | -1% | 7% | 3% | . | . | . | .
CCCCC[C@H](O)/C=C/[C@@H]1[C@@H](C/C=C\CCCC(=O)OC)[C@@H](O)C[C@H]1O | -19% | -1% | ? | 50µM* | 7% | ? | . | . | -14% | .
CC(=O)OC1CC2C(C)(C)C(O)CC[C@@]2(C)C2CC[C@@]3(C)C(c4ccoc4)OC(=O)C4OC43[C@]12C (some centres not stated) | -3% | -6% | . | 15%[56.1 µM] | ? | . | 1%[57.1 µM] | 1%[57.1 µM] | ? | 0%[57.1 µM]
CC#CCN1c2ccccc2[C@]23C[C@@H](C(=O)OC)N(S(=O)(=O)CCCC)C2=NC(C(=O)OC)=C(C(=O)OC)[C@H]13 | -4%[12.4 µM] | -17%[11.5 µM] | . | 16%[12.3 µM] | 11%[12.4 µM] | . | . | . | . | .
N#C/C(=C\c1ccc(O)c(O)c1)C(=O)c1ccc(O)c(O)c1 | . | 1.6µM* | 4% | . | 0.095µM* | 1.1µM* | . | ? | 0.2µM* | .
Oc1ccc(Nc2nc(-c3ccc(Cl)cc3)nc3ccccc23)cc1 | -11% | . | 17% | 1% | . | . | . | . | . | .
CCCCCCCCCCCCCCCC(=O)O[C@H]1[C@@H](O)[C@@H](O)[C@@H]([C@H](NC(=O)[C@@H]2C[C@@H](CCC)CN2C)[C@H](C)Cl)O[C@@H]1SC | . | . | -12% | . | . | . | . | . | . | .
CC(C)(C)OC(=O)Cc1nnc(-c2nc3ccccc3[nH]2)s1 | . | . | . | -3% | . | . | . | . | . | .
CC1(C)SC2C(NC(=O)C(c3ccccc3)S(=O)(=O)O)C(=O)N2C1C(=O)O (configuration not stated) | . | . | -8% | . | . | . | . | . | . | .
COc1ccc(/C=N/NC(=O)c2cccc(NC(=O)c3ccc(F)cc3)c2)c(C(=O)O)c1OC | -12% | i | 7% | 50µM* | 15% | i | . | . | -9% | .
CNC(=O)c1ccccc1Sc1ccc2c(/C=C/c3ccccn3)n[nH]c2c1 | . | . | -13% | . | . | . | . | . | . | .
CC(C)(S)C(=O)N[C@H](CS)C(=O)O | . | . | -10% | . | . | . | . | . | . | .
COc1ccc2c(c1)c(=O)oc1cc(OCC(=O)N3CCC(C)CC3)ccc12 | -28% | 40µM* | -21% | . | 16µM* | ? | -9% | 0% | 5µM* | ?
Cc1ncc(CO)c(/C=N/NC(=O)c2cc(O)c(O)c(O)c2)c1O | 5.6µM* | 14µM* | . | ? | 4µM* | . | -10% | 156% | ? | 5%
O=C(O)C1CC=CCC1C(=O)Nc1ccccc1 (configuration not stated) | -1% | -5% | 12% | 22µM* | -17% | ? | . | . | -23% | .
COc1ccc2c3c(cccc13)C(=O)N(O)C2=O | 1% | 1% | 8% | -4% | 2% | 0% | . | . | . | .
O=C(CSc1nc2ccccc2[nH]1)NC1CCCC1 | -15% | -26% | 22% | 45µM* | ? | -9% | . | . | 40µM* | .
C/C1=C\[C@@H](O)C(C(C)C)C(OC(=O)c2ccc(O)cc2)C/C(C)=C/CC1 (some centres not stated) | -11% | -23% | . | 8% | ? | . | . | . | . | .
N#C/C(=C/c1ccc(-c2cc(C(=O)O)cc(C(=O)O)c2)o1)c1nc2ccccc2s1 | 55% | ? | . | . | ? | . | ? | ? | 14µM* | -8%
N#Cc1ccc2c(=O)n(-c3ccccc3)sc2c1 | . | . | ? | . | . | 1% | . | . | . | .
CN(C)c1ccc(O)c2c1C[C@@H]1C[C@H]3C(N(C)C)C(=O)C(C(N)=O)=C(O)[C@@]3(O)C(=O)C1=C2O (some centres not stated) | -12% | ? | ? | . | . | . | -2%[57.1 µM] | 10%[57.1 µM] | -11% | ?
SMILES | BLM inh | RECQ1 helicase | GLS inh | TDP1 block | APE1 inh-1 | PGK inhibitor | DNA dye displace | Endo IV inh | APE1 inh-2 | APE1 FP inh
COc1ccc(C2Nc3ccccc3C(=O)N2Cc2ccccc2C)cc1COc1ccc(NC(C)=O)cc1 (configuration not stated) | . | . | . | -2% | . | . | . | . | . | .
COc1cccc(N2C(=O)c3ccccc3C2=O)n1 | . | . | . | 0% | . | . | . | . | . | .
COC(=O)c1cc2oc3ccccc3c2n1Cc1ccccn1 | -2% | -3% | -4% | -4% | ? | -4% | -9% | 2% | -2%[24.4 µM] | 8%
CC(C)Nc1nc(C#N)nc(Nc2ccccc2)n1 | -14% | -13% | . | 6% | -1% | . | . | . | . | .
Cc1ccc(S(=O)(=O)N2CCN(C(=O)c3cc4c(s3)CCCC4)CC2)cc1 | . | . | 0% | 1% | 2% | 5% | . | . | . | .
COc1cc(/C=C(\C#N)c2ccccn2)cc(OC)c1O | 0% | 1% | 20% | 5% | -1% | 4% | . | . | . | .
CC(C)(C)C(=O)[C@@H]1[C@@H]2C(=O)N(Cc3ccccc3)C(=O)[C@@H]2[C@H]2c3ccccc3C=CN12 | -12% | -24% | . | 71µM* | ? | . | . | . | -14% | .
Cn1nc([N+](=O)[O-])nc1S(C)(=O)=O | -2% | -15% | -1% | 2% | ? | -4% | -1% | 0% | ? | -2%
NC(=O)c1cc[n+](CC2=C(C(=O)O)N3C(=O)[C@@H](NC(=O)[C@@H](c4ccccc4)S(=O)(=O)[O-])[C@H]3SC2)cc1 | . | -4% | . | 11µM* | ? | . | . | 3%[57.1 µM] | -76% | .
